Holding throughout (details): mRNA level, 48 h; actives raise or lower the signal
Read-out in assay [1]: Tumor necrosis factor receptor superfamily member 6 (Homo sapiens) (UniProt P25445)
The assay can be described thus: LTEA_HepaRG_FAS: Life Technologies and Expression Analysis (LTEA) Assay for Fas cell surface death receptor (FAS) using HepaRG (AID 2283447). An outline of the steps:
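Differentiated HepaRG cells in serum-free induction medium were exposed 48 h to 8 half-log concentrations up to 100 uM in 0.5% DMSO, in duplicate. FAS mRNA was measured by qRT-PCR normalised to ACTB, GAPDH and POLR2A; bidirectional fit versus DMSO.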

Read-out in assay [2]: Fatty acid synthase (Homo sapiens) (UniProt P49327)
The assay can be described thus: LTEA_HepaRG_FASN: Life Technologies and Expression Analysis (LTEA) Assay for Fatty Acid Synthase (FASN) using HepaRG (AID 2283448). The procedure, abridged: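 Cells were plated, cultured 48 h, switched to serum-free induction medium, then dosed in duplicate (max 100 uM, half-log dilutions, 0.5% DMSO) for 48 h. RNA was then isolated and FASN quantified by qRT-PCR.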

Read-out in assay [3]: Cyclin Dependent Kinase Inhibitor 1A (CDKN1A), CDKN1A (gene 1026)
The experiment in a line: LTEA_HepaRG_CDKN1A: Life Technologies and Expression Analysis (LTEA) Assay for Cyclin Dependent Kinase Inhibitor 1A (CDKN1A) using HepaRG (AID 2283450). The procedure, abridged:
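Differentiated human HepaRG cells, pre-cultured 48 h, were exposed in duplicate for 48 h in serum-free induction medium to eight half-log concentrations up to 100 uM (0.5% DMSO). CDKN1A mRNA was measured by qRT-PCR, normalized to ACTB/GAPDH/POLR2A, bidirectionally fitted versus DMSO.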

Read-out in assay [4]: Cyclin D1 (CCND1), CCND1 (gene 595)
The experiment in a line: LTEA_HepaRG_CCND1: Life Technologies and Expression Analysis (LTEA) Assay for Cyclin D1 (CCND1) using HepaRG (AID 2283451).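 As to AC50: TaqMan qRT-PCR transcript level normalised to ACTB GAPDH and POLR2A housekeeping genes.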 An outline of the steps: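 Differentiated human HepaRG cells in serum-free induction medium were exposed 48 h to eight half-log concentrations up to 100 uM in 0.5% DMSO; mRNA quantified by TaqMan qRT-PCR, normalized to ACTB, GAPDH, POLR2A, fitted bidirectionally versus DMSO.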

Read-out in assay [5]: catalase (CAT), CAT (gene 847)
The experiment in a line: LTEA_HepaRG_CAT: Life Technologies and Expression Analysis (LTEA) Assay for catalase (CAT) using HepaRG (AID 2283452). An outline of the steps: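 HepaRG cells in serum-free induction medium, 0.5% DMSO vehicle, exposed 48 h in duplicate over 8 half-log concentrations from 100 uM. CAT mRNA measured by qRT-PCR, normalized to ACTB, GAPDH, POLR2A; bidirectional fit versus DMSO.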

Read-out in assay [6]: flavin-containing dimethylaniline monooxygenases 3 (FMO3), FMO3 (gene 2328)
The assay can be described thus: LTEA_HepaRG_FMO3: Life Technologies and Expression Analysis (LTEA) Assay for flavin-containing dimethylaniline monooxygenases 3 (FMO3) using HepaRG (AID 2283453). The procedure, abridged:
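FMO3 transcript quantified by TaqMan qRT-PCR against three housekeeping genes after 48 h chemical exposure of HepaRG cells. Eight-point half-log series, top 100 uM, 0.5% DMSO vehicle; phenobarbital 1mM induction control; up- or down-regulation fitted.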

Read-out in assay [7]: Cytochrome P450 (CYP1A1), CYP1A1 (gene 1543)
The assay can be described thus: LTEA_HepaRG_CYP1A1: Life Technologies and Expression Analysis (LTEA) Assay for Cytochrome P450 (CYP1A1) using HepaRG (AID 2283454). The procedure, abridged:
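Differentiated HepaRG cells in serum-free induction medium were exposed in duplicate for 48 h to eight half-log concentrations up to 100 uM in 0.5% DMSO. CYP1A1 mRNA was quantified by TaqMan qRT-PCR, normalized to ACTB, GAPDH and POLR2A.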

Read-out in assay [8]: CFLAR gene, CFLAR (gene 8837)
The experiment in a line: LTEA_HepaRG_CFLAR: Life Technologies and Expression Analysis (LTEA) Assay for CFLAR gene using HepaRG (AID 2283455). An outline of the steps: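 qRT-PCR read-out (Fluidigm/TaqMan) of CFLAR mRNA, normalized to three housekeeping genes, in differentiated human HepaRG cells after 48 h chemical exposure; 8-point half-log series from 100 uM in 0.5% DMSO; bidirectional curve fitting versus DMSO.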

Read-out in assay [9]: Forkhead box O1 (FOXO1), FOXO1 (gene 2308)
The experiment in a line: LTEA_HepaRG_FOXO1: Life Technologies and Expression Analysis (LTEA) Assay for Forkhead box O1 (FOXO1) using HepaRG (AID 2283456). The procedure, abridged: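 HepaRG, 48 h exposure, 8-pt half-log series from 100 uM in 0.5% DMSO, duplicates; Fluidigm qRT-PCR mRNA, housekeeping-normalised; bidirectional fit vs DMSO baseline.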

Read-out in assay [10]: growth arrest and DNA damage 45 (GADD45A), GADD45A (gene 1647)
The assay can be described thus: LTEA_HepaRG_GADD45A: Life Technologies and Expression Analysis (LTEA) Assay for growth arrest and DNA damage 45 (GADD45A) using HepaRG (AID 2283458). The procedure, abridged:
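Transcript induction or loss, quantified by TaqMan qRT-PCR against three housekeeping genes, is the read-out. HepaRG cells received chemicals for 48 h across eight half-log concentrations from 100 uM in 0.5% DMSO; gain and loss fitted relative to DMSO.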

Read-out in assay [11]: Forkhead box O3 (FOXO3), FOXO3 (gene 2309)
The assay can be described thus: LTEA_HepaRG_FOXO3: Life Technologies and Expression Analysis (LTEA) Assay for Forkhead box O3 (FOXO3) using HepaRG (AID 2283459). The procedure, abridged:
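qRT-PCR readout of FOXO3 transcript, normalized to three housekeeping genes (ACTB, GAPDH, POLR2A); gain or loss fitted against 0.5% DMSO vehicle. HepaRG cells, 48 h chemical exposure, 8-point half-log series, top 100 uM.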

Read-out in assay [12]: ABC Transporter (ABCB1), ABCB1 (gene 5243)
The assay can be described thus: LTEA_HepaRG_ABCB1: Life Technologies and Expression Analysis (LTEA) Assay for ABC Transporter (ABCB1) using HepaRG (AID 2283460). An outline of the steps: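 HepaRG, 48 h exposure, 8-pt half-log series from 100 uM, 0.5% DMSO vehicle, duplicates. Readout: ABCB1 transcript by Fluidigm TaqMan qRT-PCR, housekeeping-normalized; bidirectional curve fit vs DMSO baseline.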

Read-out in assay [13]: growth arrest and DNA damage 45 (GADD45B), GADD45B (gene 4616)
The experiment in a line: LTEA_HepaRG_GADD45B: Life Technologies and Expression Analysis (LTEA) Assay for growth arrest and DNA damage 45 (GADD45B) using HepaRG (AID 2283461). An outline of the steps: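 Differentiated HepaRG cells, plated 48 h then switched to serum-free induction medium, were exposed 48 h in duplicate to eight half-log concentrations from 100 uM in 0.5% DMSO; mRNA quantified by qRT-PCR, normalized to ACTB/GAPDH/POLR2A, bidirectional fit versus DMSO.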

Read-out in assay [14]: ABC Transporter (ABCC3), ABCC3 (gene 8714)
The assay can be described thus: LTEA_HepaRG_ABCC3: Life Technologies and Expression Analysis (LTEA) Assay for ABC Transporter (ABCC3) using HepaRG (AID 2283462). The procedure, abridged: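 HepaRG cells in serum-free induction medium were exposed for 48 h in duplicate to 8-point half-log concentrations topping at 100 uM in 0.5% DMSO. ABCC3 mRNA was measured by qRT-PCR normalized to ACTB, GAPDH and POLR2A, with bidirectional fitting versus DMSO.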

Read-out in assay [15]: Cyclin D2 (CCND2), CCND2 (gene 894)
The experiment in a line: LTEA_HepaRG_CCND2: Life Technologies and Expression Analysis (LTEA) Assay for Cyclin D2 (CCND2) using HepaRG (AID 2283449).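 Also: CCND2 transcript measured by TaqMan qRT-PCR and normalised to three housekeeping genes.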 An outline of the steps:
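HepaRG, 48 h dosing, 8-pt half-log curve from 100 uM, 0.5% DMSO; duplicate wells. Readout: CCND2 transcript by microfluidic qRT-PCR, housekeeping-normalised; bidirectional fit vs DMSO baseline.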

Calls of active or inactive are those of the source. The calls were made as follows: active = hit-call score of the fitted dose curve at least 0.9, where 1 is the maximum; inactive = score below 0.9.

Here are results for seven compounds from PubChem BioAssay (EPA / NIEHS).

Fatty acid synthase (Homo sapiens), sequence (P49327 whole entry, looked up): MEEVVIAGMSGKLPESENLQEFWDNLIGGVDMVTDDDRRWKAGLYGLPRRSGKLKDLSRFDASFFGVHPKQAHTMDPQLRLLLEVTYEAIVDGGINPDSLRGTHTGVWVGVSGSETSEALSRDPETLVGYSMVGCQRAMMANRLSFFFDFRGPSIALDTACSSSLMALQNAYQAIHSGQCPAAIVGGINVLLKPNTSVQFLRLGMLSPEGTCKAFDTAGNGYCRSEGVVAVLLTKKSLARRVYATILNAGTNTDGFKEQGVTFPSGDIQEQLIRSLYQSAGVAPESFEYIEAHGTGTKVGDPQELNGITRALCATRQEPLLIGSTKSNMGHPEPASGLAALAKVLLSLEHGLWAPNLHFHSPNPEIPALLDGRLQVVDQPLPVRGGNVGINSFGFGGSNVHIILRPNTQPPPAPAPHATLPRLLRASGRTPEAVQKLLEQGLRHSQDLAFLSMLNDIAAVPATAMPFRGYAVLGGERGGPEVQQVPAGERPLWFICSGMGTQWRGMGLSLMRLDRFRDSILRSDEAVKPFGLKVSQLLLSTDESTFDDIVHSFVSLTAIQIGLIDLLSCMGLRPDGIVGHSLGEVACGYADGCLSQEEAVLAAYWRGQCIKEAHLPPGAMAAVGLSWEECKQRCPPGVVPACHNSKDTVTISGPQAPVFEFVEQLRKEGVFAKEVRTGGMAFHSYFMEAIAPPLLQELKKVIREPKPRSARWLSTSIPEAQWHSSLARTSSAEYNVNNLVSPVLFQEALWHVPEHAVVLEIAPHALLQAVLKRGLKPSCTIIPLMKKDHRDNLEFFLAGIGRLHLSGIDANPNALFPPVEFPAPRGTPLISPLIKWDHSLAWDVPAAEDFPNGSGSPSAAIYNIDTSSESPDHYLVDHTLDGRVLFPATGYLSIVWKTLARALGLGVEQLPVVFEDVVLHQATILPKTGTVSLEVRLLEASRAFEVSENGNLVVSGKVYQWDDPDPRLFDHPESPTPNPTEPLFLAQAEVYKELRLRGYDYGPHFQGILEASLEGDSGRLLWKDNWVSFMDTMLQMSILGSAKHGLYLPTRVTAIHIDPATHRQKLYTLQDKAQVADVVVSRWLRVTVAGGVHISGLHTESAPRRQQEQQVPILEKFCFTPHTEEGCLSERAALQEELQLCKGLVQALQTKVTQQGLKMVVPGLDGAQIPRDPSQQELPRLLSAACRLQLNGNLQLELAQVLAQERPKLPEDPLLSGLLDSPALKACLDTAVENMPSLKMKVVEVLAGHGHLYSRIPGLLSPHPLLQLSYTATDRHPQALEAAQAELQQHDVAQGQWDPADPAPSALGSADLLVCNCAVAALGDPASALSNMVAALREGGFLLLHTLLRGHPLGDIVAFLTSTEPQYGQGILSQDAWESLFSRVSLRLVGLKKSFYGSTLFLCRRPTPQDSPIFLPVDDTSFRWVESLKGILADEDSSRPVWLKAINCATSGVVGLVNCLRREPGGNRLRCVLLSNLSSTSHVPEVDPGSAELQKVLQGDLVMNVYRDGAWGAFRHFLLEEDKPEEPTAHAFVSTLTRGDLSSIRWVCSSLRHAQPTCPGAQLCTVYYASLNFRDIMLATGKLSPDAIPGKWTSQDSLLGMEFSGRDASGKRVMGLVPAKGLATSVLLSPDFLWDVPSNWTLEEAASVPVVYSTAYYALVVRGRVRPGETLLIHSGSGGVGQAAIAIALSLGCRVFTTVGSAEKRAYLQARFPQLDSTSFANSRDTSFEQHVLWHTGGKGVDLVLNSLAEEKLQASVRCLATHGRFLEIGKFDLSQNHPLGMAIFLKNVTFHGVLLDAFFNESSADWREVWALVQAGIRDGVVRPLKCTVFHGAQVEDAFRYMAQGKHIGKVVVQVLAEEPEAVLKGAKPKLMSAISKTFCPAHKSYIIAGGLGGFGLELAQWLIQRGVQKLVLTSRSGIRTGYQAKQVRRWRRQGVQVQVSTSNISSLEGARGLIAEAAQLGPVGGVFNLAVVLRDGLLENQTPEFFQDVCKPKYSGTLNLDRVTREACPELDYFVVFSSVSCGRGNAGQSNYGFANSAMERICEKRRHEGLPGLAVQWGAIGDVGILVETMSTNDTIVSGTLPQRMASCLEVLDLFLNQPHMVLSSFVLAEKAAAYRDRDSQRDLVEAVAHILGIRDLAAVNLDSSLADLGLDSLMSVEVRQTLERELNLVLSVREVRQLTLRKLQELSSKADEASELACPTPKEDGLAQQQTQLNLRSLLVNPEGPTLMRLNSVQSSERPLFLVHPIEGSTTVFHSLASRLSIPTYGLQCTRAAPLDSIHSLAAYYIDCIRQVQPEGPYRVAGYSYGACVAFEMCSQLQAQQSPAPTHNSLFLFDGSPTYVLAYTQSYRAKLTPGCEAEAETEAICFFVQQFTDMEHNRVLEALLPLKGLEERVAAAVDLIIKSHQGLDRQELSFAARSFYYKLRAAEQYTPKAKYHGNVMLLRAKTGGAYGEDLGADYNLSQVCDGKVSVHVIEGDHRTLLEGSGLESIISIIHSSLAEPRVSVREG

In general, AC50 refers to the concentration giving half of the maximal activity seen. `CCc1cc(SCc2sc(-c3ccc(C(F)(F)F)cc3)nc2CN2CCN(c3ccc(OC)cc3)CC2)ccc1OCC(=O)O`: the AC50 was 26.2 µM (active) in assay [1]; 71.3 µM (active) in assay [2]; 85.4 µM (active) in assay [3]; 93.4 µM (active) in [4]; 93.7 µM (active) in assay [5]; 5.55 µM (active) in [6]. The AC50 in assay [7] was 7.69 µM (active); in [8], 92.2 µM (active); in assay [9] it was 92.4 µM (active); in assay [10], 8.67 µM (active); in assay [11] it was 93.5 µM (active); in assay [12], 25 µM (active). The values for the AC50 in assay [13] and in assay [14] were 92.7 µM (active) and 90.3 µM (active), respectively.
`CC(C)=CCCC(C)CCO` (stereo not drawn): the outcome in assay [1], in [2], in assay [3], in assay [4], in assay [5] and in assay [6] was inactive. For the same compound, the compound was classed as inactive in assay [8], in assay [9], in [10], in assay [11], in assay [12] and in [13]. In addition, the result in [14] was inactive. In assay [7], the AC50 was 62.2 µM (active).
With `CCN(C(=O)c1cc(C)cc(OC[C@H](C)Nc2ccncc2)c1)C(C)C`, the AC50 is 8.02 µM (active) in [1]; 5.84 µM (active) in assay [2]; 33.8 µM (active) in assay [5]; 50.7 µM (active) in assay [6]; 0.232 µM (active) in assay [10]; 33.8 µM (active) in [14]. Also, the result in assay [3], in assay [4], in assay [8], in assay [9], in assay [11] and in assay [12] was inactive. In assay [13], the compound was called inactive.
Consider `Cc1ccc(S(=O)(=O)O)cc1C`, for which the result in [1], in [2], in assay [3], in assay [4], in [5] and in [6] was inactive. The outcome in assay [8], in [9], in [10], in assay [11], in [12] and in [13] was inactive. Further, in assay [14], the compound was called inactive.
As for `O=C(O)c1cccc(Oc2ccccc2)c1`, the compound was called inactive in assay [1], in [2], in assay [15], in [3], in assay [4] and in assay [5]. In addition, the result in assay [6], in assay [8], in assay [9], in [10], in [11] and in assay [13] was inactive. Also, in assay [14], the call was inactive.
On to `CC(=O)OCCC(C)C`, for which the compound was classed as inactive in assay [1], in assay [2], in assay [15], in [3], in assay [4] and in [5]. The result in assay [6], in assay [8], in assay [9], in assay [10], in [11] and in assay [13] was inactive. For the same compound, the compound was called inactive in assay [14].
Consider `Nc1nc2ncc(CNc3ccc(C(=O)N[C@@H](CCC(=O)O)C(=O)O)cc3)nc2c(=O)[nH]1`, for which the compound was called inactive in [1], in assay [2], in assay [15], in assay [3], in assay [4] and in assay [5]. The outcome in [6], in assay [8], in assay [9], in assay [10], in [11] and in assay [13] was inactive. Moreover, in assay [14], the call was inactive.
